By inhibition is commonly meant the drop in the measured response relative to a control, in per cent.

Values without a mark were called inactive. No rule for the calls is given here.

This test deals with Pantothenate synthetase (Mycobacterium tuberculosis (strain ATCC 25618 / H37Rv)) (UniProt P9WIL5). The test is described as follows: Coupled enzyme confirmation of inhibitors against recombinant Mtb PanC (AID 375).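 Also: 0% = full reaction with vehicle and 100% = no enzyme background.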 To be noted: coupled enzyme assay; at 10 µM, hits give high values.
Chain of Pantothenate synthetase (Mycobacterium tuberculosis (strain ATCC 25618 / H37Rv)) (P9WIL5 whole entry, looked up): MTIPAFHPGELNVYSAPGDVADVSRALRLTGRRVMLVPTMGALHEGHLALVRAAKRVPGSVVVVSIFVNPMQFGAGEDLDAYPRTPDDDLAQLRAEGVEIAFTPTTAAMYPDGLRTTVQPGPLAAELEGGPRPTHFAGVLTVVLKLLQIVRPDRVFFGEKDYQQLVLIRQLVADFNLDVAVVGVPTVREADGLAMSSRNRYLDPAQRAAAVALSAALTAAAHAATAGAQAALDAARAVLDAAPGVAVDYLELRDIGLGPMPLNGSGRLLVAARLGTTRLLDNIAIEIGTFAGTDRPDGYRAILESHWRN
`CC(C)[C@H](NC(=O)[C@@H]1CSCN1C(=O)OC(C)(C)C)C(=O)NCC1CCC(C(=O)O)CC1` (stereo not given in full): the inhibition is 7%.
With `CCCOC(=O)c1ccc(-c2c(C)noc2-c2ccc(OC)cc2O)o1` the figure was 0%; with `O=P1(O)C=C(c2ccccc2)NC(c2ccccc2)=C1`, 0%; with `CCOC(=O)c1ccccc1NC(=O)c1cccnc1`, 0%.
With `CC(=O)Nc1ccc(Oc2cc(C#N)c(C#N)cc2N2CCCCCC2)cc1`, the inhibition is 0%.
With `COc1ccc(-n2c(SCc3ccc(C#N)cc3)nnc2-c2ccccn2)cc1` the figure was 0%.
Then `Cc1cc(NC(=O)COc2cccc(Oc3ccccc3)c2)no1`, with 8%; and `Cc1ccc(CNc2cc(-c3nn4c(C)nnc4s3)ccc2C)s1`, with 4%.
Consider `C/C=C/COC(=O)c1[nH]c2c(c1C)C(=O)CC(c1ccc(N(C)C)cc1)C2` (stereo not given), for which the inhibition is 1%.
With `CCN(CC)C(=O)Cn1ncc2c1-c1ccccc1OC2`, the inhibition was 0%.
As for `C/C(=C\c1cc(C(=O)O)c(C)o1)CO`, the inhibition was 0%.
As for `CCOc1ccccc1NC(=O)CC1Nc2cc(C)c(C)cc2NC1=O` (stereo not given), the inhibition is 0%.
For `CN1CCN(S(=O)(=O)c2ccc(NC(=O)Nc3cccc(Cl)c3)cc2)CC1`, the inhibition is 1%.
Take `CCSc1nc2ccccc2n1CCC(=O)O`: the inhibition was 0%.
`O=C(CSc1nnc(-c2ccccn2)n1Cc1ccccc1)N1CCCC1`: the inhibition was 0%.
Turning to `COc1ccccc1OCc1ccc(C(=O)NC(C)(C)C)o1`, the inhibition was 2%.
In the case of `Cc1cc(NC(=O)CN2CCC(O)(c3cccc(F)c3)CC2)no1`, the inhibition is 0%.
On to `COC(=O)c1c(NC(=O)C2CC=CCC2C(=O)O)sc(C(N)=O)c1C` (stereo not given), for which the inhibition was 1%.
Consider `CN(C)c1cccc(NC(=O)CCc2ccccc2)c1`, for which the inhibition is 0%.
As for `CCCCOC(=O)CNc1nnc(SCC(=O)OCC)[nH]c1=O`, the inhibition is 3%.
Consider `CC(C)CN(C(=O)COC(=O)Cc1n[nH]c(=O)c2ccccc12)C1CCS(=O)(=O)C1` (stereo not given), for which the inhibition was 2%.
Regarding `Cc1oc2cc3c(C(=O)OCCN(C)C)c(C)oc3cc2c1C(=O)OCCN(C)C`, the inhibition is 0%.
In the case of `O=C(Cn1nnc(-c2ccc(CN3CCOCC3)cc2)n1)NC1CCCCC1`, the inhibition is 12%.
For the compound `C=CCOc1ccc(/C=N/n2cncn2)cc1OC`, the inhibition was 0%.
`Cc1ccc(Cl)cc1N1CCN(C(=O)CN2C(=O)c3cccc4cccc2c34)CC1`: the inhibition is 6%.
Take `O=C(C1CCC(CNS(=O)(=O)c2cccc3cccnc23)CC1)N1CCCC1` (stereo not given): the inhibition was 0%.
For `O=C1CSC(=Nc2ccc(O)cc2)N1c1ccc(O)cc1`, the inhibition is 0%.
As to `c1cnn(-c2cc(N3CCOCC3)ncn2)c1`, the inhibition is 0%.
For `Cc1cc2oc(=O)cc(CN3CCN(Cc4ccc5c(c4)OCO5)CC3)c2cc1C`, the inhibition was 0%.
With `COCCNC(=O)NC(=O)COC(=O)Cc1ccc2c(c1)OCCO2` the figure was 4%.
Then `O=C(c1cccnc1)N1CCN(Cc2ccc3c(c2)OCO3)CC1`, with 0%; and `Cc1cc(C)c2ccc(N)nc2c1O`, with 0%; and `CC1=C(C(=O)OC2CCCCCC2)C(c2ccc(C)o2)C2=C(CCCC2=O)N1` (stereo not given), with 0%.
In the case of `c1ccc2c(c1)sc1nnnn12`, the inhibition was 12%.
For `Cn1c(C(=O)N2CCCC(C(=O)NCCCc3ccccc3)C2)cc2sccc21` (stereo not given), the inhibition was 0%.
For the compound `CCn1cc(C(=O)O)c(=O)c2ccc(C)nc21`, the inhibition is 0%.
On to `COc1ccccc1N1CCN(C(=O)CCNS(=O)(=O)c2ccc3c(c2)CCC(=O)N3)CC1`, for which the inhibition was 0%.
Turning to `CCc1nnc(NC(=O)c2ccc(S(=O)(=O)NC3CCCCC3)cc2)s1`, the inhibition was 0%.
Regarding `Cc1noc(C)c1COc1cccc(C(=O)Nc2ccc(C#N)cc2)c1`, the inhibition is 0%.
Then `Cc1c(NC(=O)CN2c3cccc4cccc(c34)S2(=O)=O)c(=O)n(-c2ccccc2)n1C`, with 0%.

The values above are taken from PubChem BioAssay.
